Experimental findings from PubChem BioAssay (NCATS) are described below.

Where “and” joins values, the source holds several entries; their conditions need not be identical. Equal entries are not always repeated. Records with an inconclusive call do not appear. A structure can be active in one record and inactive in another. Calls of active or inactive are those of the source. Calls come from the whole dose curve; as a rule, active = well fitted curve in the direction sought with a large enough effect; inconclusive = small, poorly fitted or top-dose-only effect, or another doubt; inactive = no such curve, though single readings can be large; an effect the other way counts as inactive or inconclusive.
Note: nearly all actives have a fitted effect of over 70% in size.
Potency is the fitted concentration of half-maximal effect.

One test in a line: Primary qHTS for inhibitors of nuclear receptor binding SET domain protein 2 (NSD2) in an isogenic RCH-ACV NSD2 p.E1099K mutant (9B) (AID 1645876). Particulars: RCH-ACV NSD2 E1099K (9B) viability, CellTiter-Glo, 72 h; series mostly up to 44.9 µM.
Turning to `CCn1c(C(=O)N(C2CC2)C2CC2)cc2c3c(ncn3C)c(Nc3cc(C)n(C)n3)nc21`, the Potency is 11.5 µM (active) and 16.6 µM (active).

As to `CCOC(=O)C1=C(N)Oc2ccc(Br)cc2C1C(C#N)C(=O)OCC` (configuration not stated), the Potency entry is “inactive”.

Consider `O=C(CCN1CCN(C(=O)OCc2cc(Cl)cc(Cl)c2)CC1)c1ccc2[nH]c(=O)oc2c1`, for which the Potency is 18.6 µM (active).

As to `CN[C@@H](C)C(=O)N[C@H]1CN(C(=O)CC(C)C)CC[C@H]2CC[C@@H](C(=O)NC(c3ccccc3)c3ccccc3)N2C1=O`, the Potency result was “inactive”.

Take `Cc1ccc(Nc2cc(-c3cccc(N4C(=O)c5ccccc5C4=O)c3)ncn2)cc1NS(C)(=O)=O`: the Potency is 16.6 µM (active).

For `COc1cc2c(cc1OC)CN(CCc1ccc(NC(=O)c3cc(OC)c(OC)cc3NC(=O)c3cnc4ccccc4c3)cc1)CC2`, the Potency result is “inactive”.

For the molecule `OC[C@@H](O)[C@H](O)[C@H](O)[C@@H](O)CO`, the Potency result was “inactive”.

As for `CC(C)(Cc1ccc2ccccc2c1)NC[C@@H](O)COc1cccc(Cl)c1C#N`, the Potency is 4.68 µM (active).

As to `CS(=O)c1ccc(-c2nc(-c3ccc(F)cc3)c(-c3ccncc3)[nH]2)cc1` (configuration not stated), the Potency is 18.6 µM (active).

Turning to `CCN(CC)CCOC(=O)c1ccc(N)cc1`, the Potency entry was “inactive”.

Turning to `COc1cc(NC(=O)c2ccc(-c3ccc(Cl)cc3)o2)cc(OC)c1`, the Potency result is “inactive”.

Take `O=C(CCCCCCC(=O)Nc1ccccc1)NO`: the Potency is 94.4 nM (active) and 1.63 µM (active) and 662 nM (active).

With `COc1cc2ncnc(Nc3ccc(F)c(Cl)c3)c2cc1OCCCN1CCOCC1`, the Potency is 23.7 µM (active) and 20.6 µM (active) and inactive.

As to `C[N+](C)(C)CC(=O)O`, the Potency result is “inactive”.

For `CC(C)(C)Cn1c(N)nc2ccc(-c3[nH]c(C(C)(C)C)nc3-c3ccc(F)cc3)nc21`, the Potency was 2.9 µM (active) and 16.6 µM (active).

Regarding `O=C1C[C@@H](c2ccc(O)cc2)Oc2cc(O)cc(O)c21`, the Potency result was “inactive”.

In the case of `NC(=O)c1cccc(-c2cc(Nc3ccc(OC(F)(F)F)cc3)ncn2)c1`, the Potency is 20.5 µM (active) and 14.8 µM (active).

For `c1ccc2c(-c3cnn4cc(-c5ccc(N6CCNCC6)cc5)cnc34)ccnc2c1`, the Potency was 2.63 µM (active).

As to `CC[C@]1(O)C[C@@H]2CN(CCc3c([nH]c4ccccc34)[C@@](C(=O)OC)(c3cc4c(cc3OC)N(C)[C@H]3[C@@](O)(C(=O)OC)[C@H](OC(C)=O)[C@]5(CC)C=CCN6CC[C@]43[C@@H]65)C2)C1`, the Potency was 33.5 nM (active) and 84.1 nM (active) and 57.8 nM (active).

Consider `CCc1ccc(OCc2ccccc2C(=O)Nc2ccc3nc(C)cc(N)c3c2)cc1`, for which the Potency is 2.63 µM (active).

For the molecule `C[C@@H](O)[C@H]1C(=O)N2C(C(=O)O)=C(S[C@@H]3CN[C@H](C(=O)N(C)C)C3)[C@H](C)[C@H]12`, the Potency entry was “inactive”.

For the molecule `CCOc1ccc(Nc2nc(-c3c(C)nc4ccccn34)cs2)cc1`, the Potency is 0.183 µM (active).

Turning to `CCCCCNC(=O)N1CCC(CN(Cc2ccc(Cl)cc2)Cc2ccc([N+](=O)[O-])s2)C1` (configuration not stated), the Potency result was “inactive”.

As to `COc1ccc2c(Oc3ccc(NC(=O)c4c(C)n(CC(C)(C)O)n(-c5ccccc5)c4=O)nc3)ccnc2c1`, the Potency result is “inactive”.

In the case of `COc1ccc2cc(-c3nc(-c4ccc(S(C)=O)cc4)[nH]c3-c3ccncc3)ccc2c1` (configuration not stated), the Potency is 23.5 µM (active) and 20.5 µM (active).

Regarding `Cn1c(N2CCCCS2(=O)=O)nc(C(=O)NCc2ccc(F)cc2)c(O)c1=O`, the Potency entry was “inactive”.

In the case of `COc1ccc2c(Oc3ccc(NC(=O)c4c(C)n(CC(C)(C)O)n(-c5ccccc5)c4=O)cc3F)ccnc2c1`, the Potency is 11.5 µM (active).

`O=C(O)c1cc(-c2ccccc2)nc2ccccc12`: the Potency result is “inactive”.

For the molecule `CC1CCC(C(=O)N(c2cc(C#CC(C)(C)C)sc2C(=O)O)C2CCC(O)CC2)CC1` (configuration not stated), the Potency is 20.9 µM (active).

With `Cc1cccc(Nc2nc(-c3ccncc3)cs2)c1`, the Potency is 10.3 µM (active) and 11.8 µM (active).

With `CN(C[C@@H]1COCCO1)S(=O)(=O)Nc1ccc2ccc3ncc(-c4cnn(C)c4)cc3c(=O)c2c1`, the Potency was 5.15 µM (active).

`COCCOC(=O)C1=C(C)NC2=C(C(=O)CC(c3ccccc3OC)C2)C1c1cccc(O)c1` (configuration not stated): the Potency was 4.68 µM (active) and 3.65 µM (active).

As for `Cc1c(NC(=O)c2ccc(C(C)(C)C)cc2)cccc1-c1cn(C)c(=O)c(Nc2ccc(C(=O)N3CCOCC3)cc2)n1`, the Potency result was “inactive”.

The next test in a line: Primary qHTS for inhibitors of nuclear receptor binding SET domain protein 2 (NSD2) in an RCH-ACV wild type WT cells (2C) (AID 1645877). As to conditions: RCH-ACV (leukaemia line) NSD2 WT (2C) viability, CellTiter-Glo, 72 h; series mostly up to 44.9 µM. In general terms: In qHTS, concentration-response curves come from the screen itself.
As to `CCOC(=O)C1=C(N)Oc2ccc(Br)cc2C1C(C#N)C(=O)OCC` (configuration not stated), the Potency entry is “inactive”.

Consider `O=C(CCN1CCN(C(=O)OCc2cc(Cl)cc(Cl)c2)CC1)c1ccc2[nH]c(=O)oc2c1`, for which the Potency is 14.5 µM (active) and 18.6 µM (active).

On to `CN[C@@H](C)C(=O)N[C@H]1CN(C(=O)CC(C)C)CC[C@H]2CC[C@@H](C(=O)NC(c3ccccc3)c3ccccc3)N2C1=O`, for which the Potency result is “inactive”.

Regarding `Cc1ccc(Nc2cc(-c3cccc(N4C(=O)c5ccccc5C4=O)c3)ncn2)cc1NS(C)(=O)=O`, the Potency is 18.6 µM (active).

Regarding `COc1cc2c(cc1OC)CN(CCc1ccc(NC(=O)c3cc(OC)c(OC)cc3NC(=O)c3cnc4ccccc4c3)cc1)CC2`, the Potency entry was “inactive”.

With `OC[C@@H](O)[C@H](O)[C@H](O)[C@@H](O)CO`, the Potency entry is “inactive”.

Take `CC(C)(Cc1ccc2ccccc2c1)NC[C@@H](O)COc1cccc(Cl)c1C#N`: the Potency is 6.61 µM (active).

Turning to `CCN(CC)CCOC(=O)c1ccc(N)cc1`, the Potency result was “inactive”.

Take `O=C(CCCCCCC(=O)Nc1ccccc1)NO`: the Potency is 106 nM (active) and 649 nM (active) and 833 nM (active).

With `COc1cc2ncnc(Nc3ccc(F)c(Cl)c3)c2cc1OCCCN1CCOCC1`, the Potency is 10.6 µM (active) and 11.5 µM (active).

On to `C[N+](C)(C)CC(=O)O`, for which the Potency result was “inactive”.

Regarding `CC(C)(C)Cn1c(N)nc2ccc(-c3[nH]c(C(C)(C)C)nc3-c3ccc(F)cc3)nc21`, the Potency is 2.58 µM (active) and 16.6 µM (active).

`NC(=O)c1cccc(-c2cc(Nc3ccc(OC(F)(F)F)cc3)ncn2)c1`: the Potency was 23 µM (active) and 13.2 µM (active).

`Clc1ccc(Cn2c(CN3CCCC3)nc3ccccc32)cc1`: the Potency entry was “inactive and 18.6 µM (active)”.

Take `c1ccc2c(-c3cnn4cc(-c5ccc(N6CCNCC6)cc5)cnc34)ccnc2c1`: the Potency was 2.09 µM (active).

On to `CC[C@]1(O)C[C@@H]2CN(CCc3c([nH]c4ccccc34)[C@@](C(=O)OC)(c3cc4c(cc3OC)N(C)[C@H]3[C@@](O)(C(=O)OC)[C@H](OC(C)=O)[C@]5(CC)C=CCN6CC[C@]43[C@@H]65)C2)C1`, for which the Potency was 26.6 nM (active) and 53.1 nM (active) and 36.5 nM (active).

On to `CCc1ccc(OCc2ccccc2C(=O)Nc2ccc3nc(C)cc(N)c3c2)cc1`, for which the Potency is 2.95 µM (active).

For the molecule `C[C@@H](O)[C@H]1C(=O)N2C(C(=O)O)=C(S[C@@H]3CN[C@H](C(=O)N(C)C)C3)[C@H](C)[C@H]12`, the Potency entry was “inactive”.

For the molecule `CCOc1ccc(Nc2nc(-c3c(C)nc4ccccn34)cs2)cc1`, the Potency is 183 nM (active) and inactive.

For the molecule `CCCCCNC(=O)N1CCC(CN(Cc2ccc(Cl)cc2)Cc2ccc([N+](=O)[O-])s2)C1` (configuration not stated), the Potency result is “inactive”.

For the molecule `COc1ccc2cc(-c3nc(-c4ccc(S(C)=O)cc4)[nH]c3-c3ccncc3)ccc2c1` (configuration not stated), the Potency is 26.3 µM (active) and 20.5 µM (active).

With `Cn1c(N2CCCCS2(=O)=O)nc(C(=O)NCc2ccc(F)cc2)c(O)c1=O`, the Potency entry is “inactive”.

As to `COc1ccc2c(Oc3ccc(NC(=O)c4c(C)n(CC(C)(C)O)n(-c5ccccc5)c4=O)cc3F)ccnc2c1`, the Potency was 14.5 µM (active).

For `O=C(O)c1cc(-c2ccccc2)nc2ccccc12`, the Potency result was “inactive”.

Turning to `CC1CCC(C(=O)N(c2cc(C#CC(C)(C)C)sc2C(=O)O)C2CCC(O)CC2)CC1` (configuration not stated), the Potency is 16.6 µM (active).

On to `Cc1cccc(Nc2nc(-c3ccncc3)cs2)c1`, for which the Potency was 10.3 µM (active) and 13.2 µM (active).

As for `CN(C[C@@H]1COCCO1)S(=O)(=O)Nc1ccc2ccc3ncc(-c4cnn(C)c4)cc3c(=O)c2c1`, the Potency was 6.49 µM (active).

Regarding `COCCOC(=O)C1=C(C)NC2=C(C(=O)CC(c3ccccc3OC)C2)C1c1cccc(O)c1` (configuration not stated), the Potency was 3.72 µM (active) and 3.25 µM (active).

Regarding `O=C(O)c1c(Cl)c(Cl)c(Cl)c(Cl)c1-c1c2cc(I)c(=O)c(I)c-2oc2c(I)c(O)c(I)cc12`, the Potency was 9.34 µM (active).
